Measured values: PubChem BioAssay (NCI)
Compounds without any hit were thinned out: in the full panel of roughly 83,000, 20% have a hit.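 The test compound was applied at a single concentration to cells in 96-well plates for 48 hours, and percent growth was recorded.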 The source made the active and inactive calls. Rule for the calls: active = growth percent below 10; inactive = the rest.

What was measured:
Test in all cases: NCI-60 one-dose screen, 48 h (100 = growth as untreated, 0 = no growth, -100 = all killed)
[1] = test system: SR leukemia; conditions: 10 µM
[2] = test system: OVCAR-8 ovarian; conditions: 10 µM
[3] = test system: OVCAR-5 ovarian; conditions: 10 µM
[4] = test system: OVCAR-4 ovarian; conditions: 10 µM
[5] = test system: SK-OV-3 ovarian; conditions: 10 µM
[6] = test system: IGROV1 ovarian; conditions: 10 µM
[7] = test system: OVCAR-3 ovarian; conditions: 10 µM
[8] = test system: HS 578T breast; conditions: 10 µM
[9] = test system: NCI/ADR-RES ovarian; conditions: 10 µM
[10] = test system: T-47D breast; conditions: 10 µM
[11] = test system: BT-549 breast; conditions: 10 µM
[12] = test system: MDA-MB-435 melanoma; conditions: 10 µM
[13] = test system: SW-620 colon; conditions: 10 µM
[14] = test system: MCF7 breast; conditions: 10 µM unless noted
[15] = test system: HCT-116 colon; conditions: 10 µM
[16] = test system: HCC-2998 colon; conditions: 10 µM
[17] = test system: KM12 colon; conditions: 10 µM

Measured: growth

CC(=O)OCCC(C)CCC=C(C)C (stereo not drawn)
inactive: [1] 108% | [2] 102% | [3] 102% | [4] 107% | [5] 111% | [6] 112% | [7] 121% | [8] 104% | [9] 107% | [10] 98.8% | [11] 102% | [12] 102% | [13] 95.4% | [14] 101% | [15] 100% | [16] 102% | [17] 102%

NC(=O)NC(=O)c1ccc(Cl)cc1
inactive: [1] 88.9% | [2] 106% | [3] 113% | [5] 103% | [6] 92.6% | [7] 125% | [8] 97.9% | [9] 107% | [10] 96.9% | [11] 99.4% | [12] 102% | [13] 102% | [14] 95.4% | [15] 87.9% | [16] 111% | [17] 110%

O=[N+]([O-])c1ccccc1N=Nc1ccc(O)cc1O
inactive: [1] 93% | [2] 104% | [3] 126% | [4] 99.5% | [5] 101% | [6] 92.9% | [7] 122% | [8] 131% | [9] 118% | [10] 104% | [12] 120% | [13] 116% | [14] 94.7% | [15] 100% | [17] 110%

O=[N+]([O-])c1cccc(N=Nc2ccc(O)cc2O)c1
inactive: [1] 43.1% | [2] 74.3% | [3] 143% | [4] 62.3% | [5] 101% | [6] 83.6% | [7] 62.4% | [8] 72.7% | [9] 88.8% | [10] 54% | [11] 49.8% | [12] 87.3% | [13] 55.7% | [14] 84.3% | [15] 14.3% | [17] 90.9%

Oc1ccc(Cc2ccccc2)c2cccnc12
inactive: [2] 15.5% | [3] 37.2% | [4] 23.1% | [5] 19.9% | [7] 28.9% | [10] 25.3% | [11] 11% | [12] 32.2% | [14] 14.1% | [16] 26.2% | [17] 24.8%
active: [1] 5.04% | [6] -4.71% | [9] 0.0508% | [15] 7.1%

O=C1C=C(O)C(=O)C=C1O
inactive: [1] 98.2% | [2] 103% | [3] 108% | [4] 118% | [5] 87.9% | [6] 111% | [7] 107% | [9] 101% | [10] 93.9% | [11] 103% | [12] 109% | [13] 104% | [14] 96.5% | [15] 105% | [16] 111% | [17] 107%

C/C(O)=C(\C=N\C(N)=S)C(=O)Nc1ccccc1
inactive: [1] 91.7% | [2] 99.7% | [3] 113% | [4] 101% | [5] 100% | [6] 103% | [7] 108% | [9] 110% | [10] 102% | [11] 108% | [12] 110% | [13] 110% | [14] 102% | [15] 102% | [16] 110% | [17] 104%

CN(C)c1ccc(S(=O)(=O)O)cc1
inactive: [1] 92.9% | [2] 101% | [3] 93% | [4] 106% | [5] 89% | [6] 118% | [7] 109% | [8] 114% | [9] 104% | [10] 87.6% | [11] 98.6% | [12] 110% | [13] 111% | [14] 99.8% | [15] 96% | [16] 103% | [17] 104%

O=c1[nH]nc(SC2CCCCC2)c(=O)[nH]1
inactive: [1] 97.6% | [2] 101% | [3] 99% | [4] 98.9% | [5] 93.2% | [6] 101% | [7] 96.2% | [8] 92% | [9] 94.3% | [10] 99.6% | [12] 105% | [13] 98.6% | [14] 97.5% | [16] 92% | [17] 107%

CC(=O)Nc1cccc(NC(C)=O)n1
inactive: [1] 123% | [2] 105% | [3] 143% | [4] 112% | [5] 101% | [7] 112% | [8] 102% | [9] 131% | [10] 87.1% | [11] 107% | [12] 101% | [13] 99.1% | [14] 99% | [15] 98.9% | [16] 130% | [17] 105%

O=C(NCO)c1ccccc1
inactive: [1] 98.3% | [2] 108% | [3] 104% | [4] 109% | [5] 104% | [6] 97.2% | [7] 104% | [8] 111% | [9] 109% | [10] 102% | [12] 108% | [13] 103% | [14] 101% | [15] 105% | [16] 111% | [17] 102%

N#Cc1ccc(OC(=O)Nc2ccc(Cl)c(Cl)c2)cc1
inactive: [1] 39.4% | [2] 59% | [3] 91.6% | [4] 66.7% | [5] 107% | [6] 64.4% | [7] 33.3% | [8] 103% | [9] 65.5% | [10] 27.9% | [11] 93.3% | [12] 99.3% | [13] 96.2% | [14] 44.5% | [15] 50% | [16] 87.1% | [17] 42.9%

O=S(=O)(O)c1cc(O)c2c(N=Cc3ccccc3O)c(S(=O)(=O)O)ccc2c1
inactive: [1] 95.1% | [2] 105% | [3] 103% | [4] 109% | [5] 103% | [6] 88.4% | [7] 105% | [8] 103% | [9] 104% | [10] 106% | [11] 101% | [12] 109% | [13] 103% | [14] 104% | [15] 98.4% | [16] 102% | [17] 103%

CC1CC(O)CC(C)(C)C1 (stereo not drawn)
inactive: [1] 106% | [2] 102% | [3] 97.1% | [4] 116% | [5] 103% | [6] 103% | [7] 93.5% | [9] 110% | [10] 104% | [11] 102% | [12] 101% | [13] 110% | [14] 101% | [15] 99.8% | [16] 109% | [17] 90.3%

CC(=O)OCCO
inactive: [1] 107% | [2] 101% | [3] 102% | [4] 100% | [5] 113% | [6] 113% | [7] 110% | [8] 115% | [9] 110% | [10] 109% | [11] 109% | [12] 107% | [13] 107% | [14] 96.9% | [15] 103% | [16] 111% | [17] 108%

c1cc[n+](C2c3ccccc3C([n+]3ccccc3)c3ccccc32)cc1 (stereo not drawn)
inactive: [1] 50.6% | [2] 46.8% | [3] 95% | [4] 75.3% | [5] 92.5% | [6] 30.4% | [7] 77.1% | [9] 106% | [10] 75.5% | [11] 100% | [12] 79.3% | [13] 69.8% | [14] 68.8% | [15] 68.2% | [16] 68.2% | [17] 56.7%

Brc1cnc2ccccc2c1
inactive: [1] 103% | [2] 104% | [3] 96.3% | [4] 118% | [5] 111% | [6] 107% | [7] 99.7% | [9] 102% | [10] 108% | [11] 103% | [12] 105% | [13] 95.8% | [14] 101% | [15] 106% | [16] 100% | [17] 100%

O=C(O)COCC(=O)O
inactive: [1] 95.3% | [2] 98.2% | [3] 107% | [4] 88.6% | [5] 111% | [6] 105% | [7] 103% | [8] 117% | [9] 106% | [10] 129% | [11] 122% | [12] 109% | [13] 102% | [14] 100% | [15] 108% | [16] 114% | [17] 96.4%

C=CCc1cc(C(C)=O)cc(OC)c1O
inactive: [1] 113% | [2] 101% | [3] 101% | [4] 107% | [5] 113% | [7] 106% | [8] 102% | [9] 107% | [10] 118% | [11] 97.2% | [12] 113% | [13] 95.9% | [14] 106% | [15] 102% | [16] 96.3% | [17] 96.6%

Cc1ccncc1C(N)=O
inactive: [1] 109% | [2] 107% | [3] 138% | [4] 96.8% | [5] 101% | [7] 90.6% | [8] 116% | [9] 133% | [10] 84.5% | [11] 111% | [12] 118% | [13] 98.4% | [14] 96% | [15] 94.5% | [16] 124% | [17] 90.1%
